Each structure is given as a SMILES string. Screen size: about 410,000 compounds; about 5,100 (1.2%) were called active. Roughly 8% stayed inconclusive and do not appear here. The rule behind the calls is not given here. Shown is part of a subset that was picked to be rich in actives.

A short description of this experiment: High Throughput Screening for Foot and Mouth Disease Virus Antivirals. Format: functional. Particulars: read-out: Potency.
Consider `CN(C)CCNC(=O)C1CCN(Cc2cc3ccccc3n2Cc2ccccc2)CC1`, for which the AC50 is 398 µM (active).

For the origin of these results see ChEMBL document CHEMBL1201862, “PubChem BioAssay data set” (2004).
